From PubChem BioAssay
Bead autofluor = compound fluorescence in toxin protease inhibitor counterscreen. fluorescence intensity (concentration not given with the values). AID 624483. 360,000 tested, 3.1% active. compound autofluorescence counterscreen, microsphere flow cytometry; active compounds read high; in the data active = fluorescence intensity above about 16000; inconclusive = no clear call, values can overlap the other calls
MazF activator = activators of E. coli MazEF toxin-antitoxin RNase, primary screen, biochemical, fluorescence, uHTS; AID 504720, 2011; 350,000 tested, 0.32% active; activation, % at 20 µM; FAM/BHQ RNA-DNA oligo cleavage fluorescence, 5 h; Endoribonuclease toxin MazF (Escherichia coli (strain K12)), P0AE70; in the data active = activation above about 50%
BoNT-F LC inh = BoNT/F light chain protease inhibitors, primary screen, biochemical, flow cytometry, MLPCN library. Multiplex microsphere protease cleavage assay. inhibition, % at 10 µM. 360,000 tested, 0.22% active; in the data active = inhibition above about 35%, passing the limit was not always enough; inconclusive = no clear call, values can overlap the other calls; note: plate controls were buffer without enzyme for full effect and enzyme alone for no effect
BoNT A protease = BoNT/A light chain protease inhibitors, primary screen, biochemical, flow cytometry, MLPCN library; Botulinum neurotoxin type A light chain protease (Clostridium botulinum A str. ATCC 3502); multiplex microsphere protease substrate cleavage; inhibition, % at 10 µM; 360,000 tested, 0.17% active; AID 588499, 2011; note: plate controls were buffer without enzyme for full effect and enzyme alone for no effect
Anthrax LF prot = Bacillus anthracis LF protease inhibitors, primary screen, biochemical, multiplex microsphere, MLPCN library; multiplex microsphere protease cleavage assay; inhibition, % at 10 µM; 360,000 tested, 0.12% active; note: plate controls were buffer without enzyme for full effect and enzyme alone for no effect
DUSP3 inh = VHR1 phosphatase inhibitors, primary screen, biochemical, absorbance, uHTS. Dual specificity protein phosphatase 3 (Homo sapiens), P51452. recombinant VHR phosphatase, pNPP absorbance. inhibition, % at 13.3 µM. 290,000 tested, 0.52% active. AID 1654, 2009; in the data active = inhibition above about 50%
The depositor's hits bear a star; ? = inconclusive; · = no result given. Hits are enriched below; roughly 4.1% of the tested compounds scored in any of these assays. Cut-off read from the data, not from the text of the source, unless noted: active = inhibition above about 30%; inconclusive = no clear call, values can overlap the other calls; inactive = below that.

SMILES	Bead autofluor	MazF activator	BoNT-F LC inh	BoNT A protease	Anthrax LF prot	DUSP3 inh
O=C(NC1CCCCC1)n1c(=O)oc2ccccc21	23174*	1.7	0.0	-0.5	0.5	5.9
CC(C)/C=C1\CC/C(=C\c2ccc(N(C)C)cc2)C1=O	6586	419.4*	9.4	34.2*	15.7	-0.2
Cc1ncsc1C(=O)N1N=C2/C(=C/c3ccccc3)CCCC2C1c1ccccc1 (configuration not stated)	7965	4.7	3.6	-0.2	-5.0	-1.0
O=C(CSc1ccccc1C(=O)N1CCCCC1)NCC1CCCCC1	6202	1.5	3.5	1.2	0.6	6.2
CCN(CC)S(=O)(=O)c1ccc(Cl)c(C(=O)NC)c1	2453	1.5	9.0	0.5	-0.3	10.0
Cc1cc2cc(CN(Cc3ccco3)S(=O)(=O)c3c(C)ccc4nsnc34)c(=O)[nH]c2cc1C	20470*	-7.8	-1.5	?	0.6	25.5
COC(=O)c1cc2occc2n1Cc1ccc(Cl)cc1	22264*	-14.2	-1.4	1.4	-5.6	-5.5
CCc1nc2c(OCc3cc(Cl)cc(Cl)c3)cccn2c1N(C=O)Cc1ccc(OC)cc1	3620	·	3.6	0.1	0.4	·
O=C(NC1CCN(Cc2ccccc2)CC1)c1ccc(S(=O)(=O)NCc2ccco2)cc1	3395	-25.6	-1.7	-0.6	-0.5	-2.0
COC(=O)c1c[nH]c2c1-c1cc(C(=O)OCc3ccccc3)n(S(=O)(=O)c3ccc(C)cc3)c1C(=O)C2=O	3455	74.8*	-5.3	-0.5	0.1	·
CCN1CCN(CCNC(=O)CCCCCn2c(=O)[nH]c3cc(C(=O)OC)ccc3c2=O)CC1	23054*	-0.4	-3.1	-1.7	-2.1	30.2
Cc1ccc(S(=O)(=O)NCC(=O)NC2CCCC2)cc1	23092*	-4.3	-1.1	-1.6	0.4	33.6
CC(C)[C@H](NC(=O)[C@@H]1Cc2ccccc2CN1)C(=O)NC1CCCCC1	5312	1.7	-2.5	-1.7	-3.2	-2.2
Nc1cc(=O)[nH]c(SCCSc2cc(Cl)ccc2Cl)n1	3487	5.3	1.5	-0.9	-2.2	0.1
COc1cc(CNC2CCCCCC2)cc(OC)c1OC	22719*	-6.3	1.7	0.8	-0.4	-10.5
CC(=O)Nc1sc(C)c(C)c1C(=O)OCC(=O)N(Cc1ccccc1)C(C)C	3931	-6.2	-4.2	0.1	-3.4	·
CC1(C)CC(=O)C=C(NCCN2CCN(C(=S)Nc3ccccc3)CC2)C1	3539	2.2	?	1.5	13.1	-0.7
Cc1c(C2N3CC4(C)CN2CC(C)(C3)C4=O)c2ccccc2n1C (configuration not stated)	22039*	21.5	1.8	1.3	-9.8	28.7
C[C@H](O)[C@@H]1CN2CCc3c([nH]c4ccccc34)[C@@H]2C[C@@H]1N(C)C(=S)NCCc1ccccc1	12944	·	-31.5	37.4*	-1.1	·
Cc1ccc(C(=O)NCC(=O)N2CCCN(C)CC2)cc1C	8393	4.2	2.9	3.9	5.1	·
CC(C)CCNC(=O)CN(CCN1CCOCC1)C(=O)Cn1nnc(-c2ccc(F)cc2)n1	22983*	-2.2	-1.2	-1.7	-1.4	-10.1
COCCN(CCOC)C(=O)Nc1ccc(Cl)cc1	4911	-0.3	-1.5	-0.3	-0.9	13.2
O=C(Nc1ccc(F)cc1)c1ccc(-n2ccnc2)nc1	22409*	9.8	0.1	1.1	-3.9	20.0
CC(=O)c1c(C)[nH]c(C(=O)N2CCN(c3ccc(F)cc3)CC2)c1C	23763*	-3.3	-5.0	-4.5	-3.4	7.6
Cc1ccccc1NC(=O)CSc1nnc(NC(=O)C2CC2)s1	3058	2.4	2.3	-1.3	18.2	5.8
O=C(c1ccccc1Cl)N1CCc2ccccc2C1	17580*	-8.3	-7.4	-5.2	-2.4	4.4
O=C(OCc1ccccc1)N1CCCCC1c1c(Cl)cccc1Br (configuration not stated)	5627	·	-7.9	-0.6	-2.8	·
Cc1ccc(N2CC(C(=O)NC3CCC(C)CC3)CC2=O)cc1 (configuration not stated)	6234	1.4	-7.5	-0.6	2.7	14.0
